Screens from PubChem.
An excerpt weighted towards active compounds, which were near 32% of everything screened.
CYP2C19 activ – increases human CYP2C19 enzyme activity; recombinant CYP2C19, luciferin-H EGE luminescence; stronger effect = higher value; 0 = fully inhibited enzyme, 1 = untreated enzyme; activation factor at 5 µM; 96,000 tested, under 10 active; AID 1025;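 active means activation factor of at least 2 at 5 µM in the primary screen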
CYP2C19 inh – human CYP2C19 inhibition; hit rate 21% among 96,000; P33261; inhibition, % at 5 µM; AID 778; CYP2C19 Supersomes, luciferin-H EGE luminescence, 30 min;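 active means CYP2C19 inhibition above a set limit at 5 µM in the primary screen, cut at about 50% in these data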
PostGolgi yeast – growth inhibition of a yeast mutant, post-Golgi transport screen | hit rate 0.9% among 98,000 | post-Golgi transport phenotypic cell assay | AID 739 | inhibition, % at 10 µM;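 further: yeast cells grown in 1536-well plates; yeast grown about 18 h at 30C before absorbance read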
PostGolgi ctrl – yeast control strain growth, post-Golgi counter-screen; efflux-deficient yeast background strain, growth absorbance A615, 16 h; inhibition, % at 10 µM; hit rate 5% among 98,000
CYP2C9 inh – human CYP2C9 inhibition; CYP2C9 Supersomes, luciferin-H conversion, luminescence; hit rate 20% among 96,000; inhibition, % at 5 µM;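 active means blocking of liver enzyme CYP2C9 beyond about 50% at 5 µM, limit read from the data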
Target sequence (P11712 whole entry, looked up): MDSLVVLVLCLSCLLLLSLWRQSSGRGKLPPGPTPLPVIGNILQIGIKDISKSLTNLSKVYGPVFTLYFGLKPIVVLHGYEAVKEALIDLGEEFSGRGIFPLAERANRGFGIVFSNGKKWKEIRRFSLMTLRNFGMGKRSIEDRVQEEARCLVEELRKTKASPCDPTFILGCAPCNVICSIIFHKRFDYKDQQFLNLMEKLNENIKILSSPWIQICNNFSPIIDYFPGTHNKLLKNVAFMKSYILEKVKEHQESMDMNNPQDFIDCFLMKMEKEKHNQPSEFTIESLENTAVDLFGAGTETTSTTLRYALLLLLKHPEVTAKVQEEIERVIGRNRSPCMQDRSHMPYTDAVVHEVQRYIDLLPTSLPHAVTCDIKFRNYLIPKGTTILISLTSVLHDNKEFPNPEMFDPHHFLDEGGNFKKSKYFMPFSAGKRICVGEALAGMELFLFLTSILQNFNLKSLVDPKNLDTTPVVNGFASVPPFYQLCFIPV
CYP2C9 act – increases human cytochrome P450 2C9 activity; activation factor at 5 µM; AID 1024; hit rate 1.4% among 96,000; recombinant CYP2C9, luciferin-H conversion, luminescence; stronger effect = higher value; factor 1 = untreated enzyme, 0 = blocked;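 active means activation factor of 2 or more for CYP2C9 at a 5 µM dose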
Hits are given with their value; - = inactive; . = not tested or not shown. Unless noted, no stated cut-off is given here; in the data, active means inhibition above about 30%; inactive means the rest.

SMILES	CYP2C19 activ	CYP2C19 inh	PostGolgi yeast	PostGolgi ctrl	CYP2C9 inh	CYP2C9 act
COc1ccc(C2C(C#N)=C(N)OC3=C2C(=O)CC(C)(C)C3)c([N+](=O)[O-])c1OC (stereo not given)	-	-	-	-	71	-
COCCNCC(=O)NC12CC3CC(CC(C3)C1)C2	-	-	-	-	-	-
Cc1cccc(C)c1OCC(O)CNC(C)(C)C (stereo not given)	-	-	-	-	-	-
CCOC(=O)Cc1csc(NC(=O)CSc2nc3sc(C(=O)O)c(C)c3c(=O)[nH]2)n1	-	-	-	-	84.1	-
Nc1c(C(=O)O)nnn1Cc1ccccc1	-	-	-	-	-	-
CN(C)c1cccc(C(=O)Nc2ccc3nc4n(c(=O)c3c2)CCCCC4)c1	-	76	-	-	76	-
O=C(Nc1cccnc1)C1OCCc2ccccc21 (stereo not given)	-	-	-	-	-	-
O=C1COc2ccc(C(=O)CSc3nnc(Cc4cccs4)n3-c3ccccc3)cc2N1	-	-	-	-	84.7	-
O=C(Nc1cccc(Cl)c1Cl)c1ccncc1	-	90	-	-	69	-
CC(C)(C)NS(=O)(=O)c1ccc(CCC(=O)O)cc1	-	-	-	-	-	-
COc1cccc(-c2nc(CSCC(=O)N3CCc4ccccc43)c(C)o2)c1	-	-	-	-	-	-
CC(C)c1ccc(OCC(O)CN2CCN(c3ccccc3)CC2)cc1 (stereo not given)	-	-	51	63	-	-
CCCc1nc2c(nnn2Cc2ccccc2F)c(=O)[nH]1	-	89	-	-	-	-
COc1ccc(C)cc1NC(=O)c1nnn(CCc2ccccc2)c1N	-	-	-	-	-	-
CC(=O)Nc1ccc(S(=O)(=O)n2nc(C)cc2C)cc1	-	-	-	-	-	-
COc1cccc(OCCCCCCN2CCOCC2)c1	-	54	45	-	-	-
O=C(Nc1ccccc1)N1CCC(c2ccccc2)C1 (stereo not given)	-	73.3	-	-	-	-
COc1ccc(NC(=O)COC(=O)c2c3c(nc4ccccc24)CCCC3)cc1	-	-	-	34	-	-
N#Cc1nc(COc2ccccc2F)oc1NCCc1ccccc1	-	88	-	-	88	-
C/C(NCC(C)(C)CN(C)C)=C(/C#N)C(=O)NCc1ccccc1	-	-	-	-	-	-
COc1ccc(NC(=O)CN(c2cc(C)cc(C)c2)S(=O)(=O)c2c(C)noc2C)cc1	-	-	-	-	-	-
CCOC(=O)c1sc(NC(=O)c2ccc(C)o2)nc1C	-	-	-	-	-	-
COC(=O)COc1nc(C)c2c(c1C#N)CC(C)(C)OC2	-	-	-	-	-	-
C=CCn1c(CC(=O)OC)csc1=Nc1ccc(C(C)=O)cc1	-	78	-	-	-	-
COc1cccc(NC(=O)CSc2nnc(Cc3cccn3C)n2-c2ccc(F)cc2)c1	-	-	-	-	84.1	-
SMILES	CYP2C19 activ	CYP2C19 inh	PostGolgi yeast	PostGolgi ctrl	CYP2C9 inh	CYP2C9 act
COc1ccc(NC(=O)CCCn2c(=O)[nH]c3ccccc3c2=O)cc1	-	53	-	-	89	-
CCc1cc2c(cc3c(=O)n(CC(=O)NCCCN(CC)CC)nc(CC)n32)s1	-	-	-	-	-	-
COc1cnc(-c2ccccn2)nc1Sc1ccc(Cl)cc1	-	-	-	35	-	-
CCOCCCNC(=O)CCNC(=O)c1cc(OC)c(OC)c(OC)c1	-	-	-	-	-	-
COc1cc(OC)cc(OCC(O)Cn2cnc3cc(C)c(C)cc32)c1 (stereo not given)	-	85	-	-	57	-
COc1ccc(NC(=O)CSc2nc3c(c(=O)[nH]2)CCC3)cc1OC	-	-	-	-	-	-
COc1ccc(NS(=O)(=O)c2ccc3c(c2)CCC(=O)N3)c(OC)c1	-	-	-	-	-	-
Cc1oc2c(C)c3oc(=O)c4c(c3cc2c1C)CCC4	-	80	-	-	-	-
CN1C(=O)N2CN(C3CCCCC3)CN3C(=O)N(C)C1C23 (stereo not given)	-	-	-	-	-	-
Cc1cccc(N2CCN(C(=O)n3ccnc3)CC2)c1C	-	99.9	-	-	85.6	-
CS(=O)(=O)N(CC(=O)N1CCN(c2cccc(Cl)c2)CC1)c1cccc(F)c1	-	-	-	-	-	-
Cc1cc(C)c(-c2cc(NC(=O)CSc3n[nH]c(N)n3)n(-c3ccccc3)n2)cc1C	-	94	-	-	90	-
CC(C)CNC(=O)NC(=O)COc1ccc(C=O)cc1	-	94.9	-	-	83.3	-
COc1ccc2oc(=O)c(-c3nc(C)cs3)cc2c1	-	77	-	-	55	-
CSc1nnc2n(C)c3c(c(=O)n12)C1(CCCC1)Cc1ccccc1-3	-	-	-	38	-	-
O=C(CCn1c(=S)[nH]c2cc3c(cc2c1=O)OCO3)N1CCc2ccccc2C1	-	91	-	-	79	-
COc1cc(-c2nnc3sc(-c4ccco4)nn23)cc(OC)c1OC	-	-	-	-	65	-
Cc1sc2c(c1C)c(=O)n(-c1cccc(C(F)(F)F)c1)c(=O)n2CC(=O)NCc1ccco1	-	-	-	-	-	-
COCCCNC(=S)NC1CC2CCCC(C1)N2Cc1ccco1 (stereo not given)	-	-	-	-	-	-
O=C(CN1CCc2ccccc2C1)Nc1ccccc1N1CCCCCC1	-	90.0	-	-	72.6	-
CCOC(=O)C1=C(C)Nc2ncnn2C1c1ccc2c(c1)OCO2 (stereo not given)	-	50.1	-	-	61.7	-
C=CCn1c(CCC(=O)Nc2ccc(C)c(Cl)c2)nnc1SCC(=O)Nc1ccccc1C	-	-	-	-	64	-
C=CCNc1ncnc2c1cnn2-c1ccc(Cl)cc1	-	-	-	-	-	-
COc1cc([N+](=O)[O-])ccc1NC(=O)CCCOc1cccc(C)c1C	-	-	-	-	-	-
Cc1ccc(S(=O)(=O)N2CCC(C(=O)NCCN3CCCCCC3)CC2)cc1	-	-	-	-	-	-
Fc1ccc(CN2CCN3CCCC3C2C2CCCCC2)cc1F (stereo not given)	-	-	-	-	-	-
COc1ccc(CCNC(=O)CSc2nnc(-c3ccccc3)o2)cc1OC	-	81	.	.	-	-
